# Screening results as filed in PubChem.
# GCN5L2 inh – blocks human GCN5L2 histone acetyltransferase. Q92830. GCN5L2 HAT assay, ThioGlo1 CoA-SH fluorescence. Potency, µM (doses to about 58.9 µM), for inactives: top-dose activity change, negative = inhibition, actives largely listed as inhibitors. 390,000 compounds, 0.21% hits; note: potency is the fitted concentration of half-maximal effect; % is set by controls: 0 for no effect and ±100 for the full control effect
#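 qHTS, 1536-well. 20nM enzyme, pH 7.5 HEPES/EDTA/Tween-20 buffer; 15 min compound preinc., RT. Start: 75uM H3(1-25), 70uM AcCoA, 50uM ThioGlo1. Read Ex340/Em540 at t=0 (autofluorescence flag) and t=20 min.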
# HP1b chromo inh – inhibitors of HP1-beta chromodomain binding to methylated histone tails; Potency, µM (highest dose often 114 µM), without a hit: top-dose activity change, negative = inhibition, hits mostly inhibitors; AlphaScreen HP1-beta / biotin-H3K9me3 peptide binding; 390,000 compounds, 0.56% hits; note: potency is the fitted concentration of half-maximal effect; nearly all actives have a fitted effect of over 70% in size
#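 HP1-beta protein (50 nM final) preincubated 30 min at room temperature with biotinylated H3(1-18)K9me3 peptide (50 nM) in PBS pH 7.4, 0.01% Tween-20, then compound added for 30 min. AlphaScreen streptavidin donor/nickel chelate acceptor beads (10 ug/mL final), 30 min dark, luminescence read.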
# PLK1 PBD inh – inhibitors of human PLK1 polo-box domain binding; AID 720504; Potency, µM, for the others: max response, negative = inhibition, hits mostly inhibitors; 360,000 compounds, 2.8% hits; P53350; Plk1 PBD binding of FITC phosphopeptide, fluorescence polarization; note: potency is the fitted concentration of half-maximal effect; series mostly up to about 57 µM; % is set by controls: 0 for no effect and ±100 for the full control effect; nearly all actives have a fitted effect of over 65% in size
# JMJD2A Tudor inh – inhibitors of human JMJD2A Tudor domain | Potency, µM (highest dose often 114 µM), without a hit: top-dose activity change, negative = inhibition, actives largely listed as inhibitors | AlphaScreen JMJD2A-Tudor / H3K4me3 peptide binding | 390,000 compounds, 4.4% hits; note: potency is the fitted concentration of half-maximal effect; % is set by controls: 0 for no effect and ±100 for the full control effect; nearly all actives have a fitted effect of over 50% in size
# BAZ2B block – blocks human BAZ2B. Q9UIF8. AlphaScreen BAZ2B-H3K14Ac peptide displacement. Potency, µM (highest dose often 114 µM), for the others: at the highest dose activity change, negative = inhibition, actives largely listed as inhibitors. 360,000 compounds, 4.4% hits. AID 504333; note: potency is the fitted concentration of half-maximal effect; % is set by controls: 0 for no effect and ±100 for the full control effect; nearly all actives have a fitted effect of over 60% in size
#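 In this displacement format the biotinylated H3(5-23) peptide acetylated at Lys14 serves as ligand at 50 nM, with BAZ2B at 50 nM in PBS pH 7.4 containing 0.01% Tween-20. Donor and acceptor beads are 10 ug/mL final.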
# PI5P4Ka inh – inhibitors of human PI5P4K alpha. P48426. PI5P4Kalpha enzyme, ADP-Glo luminescence, 60 min; stronger effect = lower value. max response, %. 330,000 compounds, 1.2% hits. AID 652105; active = max response of -50% or lower; inconclusive = between -30% and -50%; inactive = -30% or higher; note: value at the top dose of about 77 µM; % is set by controls: 0 for no effect and ±100 for the full control effect
#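 qHTS, 1536-well: enzyme/substrate mix, compound by pin tool, 5 microM ATP final; RT 60 min; ADP-Glo reagents 1 (45 min) then 2 (30 min); luminescence.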
# Active calls of the source: *; ? = inconclusive; nt = no result given; ! = not confirmed by another sample; [ ] = remark or other dose. Compounds with a hit are over-represented: about 7% of the library has one in this group of screens. Unless noted, calls come from the whole dose curve; as a rule, active = well fitted curve in the direction sought with a large enough effect; inconclusive = small, poorly fitted or top-dose-only effect, or another doubt; inactive = no such curve, though single readings can be large; an effect the other way counts as inactive or inconclusive.
SMILES,GCN5L2 inh,HP1b chromo inh,PLK1 PBD inh,JMJD2A Tudor inh,BAZ2B block,PI5P4Ka inh
COc1ccc(-c2ccc3c(c2)c(-c2cccs2)c(-c2cc(OC)cc(OC)c2)n3C)cc1,20µM*,33%,-9%,-18%,?,9
CC1=CC(C)C2C(=O)N(CCC[N+](C)(C)C)C(=O)C2C1 (centres undefined),-5%,20%,-3%,-4%,-23%,-3
Cc1ccc(CNC(=O)CCCc2nnc3n(CC(C)C)c(=O)c4sccc4n23)cc1,-9%,1%,nt,-14%,-14%,nt
COc1cccc(CN2CC(C(=O)N(C)Cc3nc4ccc(F)cc4[nH]3)CCC2=O)c1 (centres undefined),3%,35%,3%,9%,-3%,-1
CC(=O)c1ccc(/C=C/c2nc3ccccc3n2C)o1,11µM*,21%,-19%,-3%,12%,-1
CCCc1ccc(/C=C2\C(=O)c3ccccc3C(O)=C2C(=O)OCC)cc1,?,nt,nt,nt,20µM*,nt
COCCN(C(=O)CCC(=O)Nc1ccccn1)C(C(=O)NCCC(C)C)c1ccc(C)cc1 (centres undefined),0%,27%,-8%,-6%,-6%,-6
O=C(NCC(=O)N1CCN(c2cccc(Cl)c2)CC1)c1ccc(Br)o1,0%,18%,-1%,-11%,0%,-4
CN(C)c1ccc(C(CN)c2c[nH]c3ccccc23)cc1 (centres undefined),-10%,?,-6%,35µM*,11µM*,-12
COc1ccc2sc(-c3ccc(S(C)(=O)=O)cc3)c(C#CCO)c2c1,-19%,46%,-14%,-14%,nt,-28
CCN(/N=C/c1ccc(Cl)cc1)c1cc(=O)n(C)c(=O)[nH]1,31%,9%,-18%,40µM*,1%,-5
O=C(/C=C/c1ccccc1)N/C(=C/c1ccccc1)C(=O)Nc1ccc(C(=O)O)cc1,-3%,8%,27µM*,50µM*,-6%,-19
COc1ccc(CCNC(=O)C2CC=CCC2C(=O)O)cc1 (centres undefined),5%,27%,-5%,-9%,-5%,11
CCN(Cc1ccc(OC)c(F)c1)C(=O)/C=C/c1ccc(S(=O)(=O)N2CCOCC2)cc1,-3%,17%,-16%,-18%,12%,-5
Cc1cnc(NC(=O)CN2C(=O)C3CC=CCC3C2=O)s1 (centres undefined),-2%,5%,-7%,56µM*,nt,-2
O=C(NC1CCCCC1)C(c1cccnc1)N(C(=O)c1csnn1)c1ccccc1F (centres undefined),1%,43%,-5%,10%,1%,-1
OC[C@@H]1CN(Cc2ccc(F)cc2)C[C@H](n2cnc3c(N4CCN(c5ccccc5)CC4)ncnc32)O1,nt,nt,2%,nt,nt,12
O=C(Nc1nc2c(F)cccc2s1)C1CC1,-3%,36%,4%,-5%,-9%,7
CCOC(=O)C1CCCCN1Cc1cc(OC)ccc1OC (centres undefined),0%,?,0%,18µM*,?,nt
CCCOc1ccc(C(=O)CCC(=O)OCC(=O)Nc2cccc(S(N)(=O)=O)c2)cc1,-6%,13%,9%,-6%,-15%,-3
COc1cc(/C=C/c2ccc3c(Br)cc(Br)c(O)c3n2)ccc1O,-5%,13%,24µM*,-24%,3%,-23
C[C@H](O)[C@@H]1C(=O)N2CCc3ccc(N4CCN(C)CC4)cc3[C@@H]2C[C@@H]1N(C)C(=O)NC1CCCCC1,nt,26%,5%,-7%,nt,0
Cc1ccc2c(c1)c1c3n2CCN(C(=O)CN2CCN(C)CC2)C3CCC1 (centres undefined),-6%,-13%,-3%,?,?,4
O=C(N/N=C/c1cccnc1)c1cccc(S(=O)(=O)Nc2cccc(Cl)c2)c1,-7%,12%,-12%,-5%,-13%,1
CC(C)c1nnc(NC(=O)c2nc(S(=O)(=O)Cc3ccccc3)ncc2Cl)s1,-7%,4%[57 µM],?,-25%,50µM*!,-10
SMILES,GCN5L2 inh,HP1b chromo inh,PLK1 PBD inh,JMJD2A Tudor inh,BAZ2B block,PI5P4Ka inh
O=[N+]([O-])c1ccccc1CNc1ccc(F)c(Cl)c1,-5%,-29%,-10%,?,50µM*,1
COc1ccc(Nc2nc3c(S(=O)(=O)c4ccc(Br)cc4)nnn3c3ccsc23)c(OC)c1,-17%,22%,nt,-13%,-13%,nt
CC(=O)c1ccc(NC(=O)CSc2nc(=O)cc(N)n2-c2ccccc2)cc1,3%,17%,-3%,-23%,-37%,-24
CC(=O)/C(C#N)=C1\NC(=O)C(Cc2cc(Cl)ccc2Cl)S1 (centres undefined),-17%,38%,-13%,3%,-12%,-53*
COc1ccccc1CCNC(=O)Cn1c(=O)oc2ccccc21,-9%,13%,-12%,-16%,79µM*,-4
Cc1cc(C)nc(/N=C2\NC(=O)CC(C(=O)O)N2c2ccc(C)c(C)c2)n1 (centres undefined),0%,-2%,24µM*,13µM*,-10%,-22
CCOc1ccc(S(=O)(=O)NCCC(=O)N2CCN(c3ncccn3)CC2)cc1,-1%,16%,-4%,-11%,0%,1
COc1ccc(C2=C(Nc3ccc(C)cc3C)c3ccccc3C2=O)cc1,-10%,-20%,nt,28µM*,-25%,nt
CCOc1cc(/C=N\NC(=O)OC)ccc1OC(=O)c1ccco1,-4%,18%,4%,-8%,-2%,-2
Nc1nnc(CC(=O)N/N=C/c2ccc(-c3ccccc3Cl)o2)s1,57%,19%,-7%,-27%,-34%,-53*
CC(CCc1ccccc1)NC(=O)COC(=O)c1ccccc1Br (centres undefined),-4%,60%,-6%,22%,14%,0
CN(C)c1cccc(C(=O)Nc2nc3ccccc3[nH]2)c1,-8%,?,-16%,45µM*,35µM*,-8
CC(=O)Nc1ccc(S(=O)(=O)NC2=C(N3CCN(c4ccc(F)cc4)CC3)C(=O)c3ccccc3C2=O)cc1,1%,25µM*,-6%,22µM*,22µM*,-5
COc1ccc(-c2[nH]ncc2N=Nc2ccccc2)cc1,-9%,?,-10%,28µM*,35µM*,22
CC(C)[C@H](NC(N)=O)C(=O)Nc1cccc(S(=O)(=O)NC2=NCCCCC2)c1,-12%,31%,1%,2%,-3%,7
COc1ccc(CCN2C(=O)CC(Cc3ccc(C)cc3)C2=O)cc1OC (centres undefined),-9%,-6%,12µM*,10µM*,1%,-69*
Cc1ccc(S(=O)(=O)Nc2ccc(N3CCOCC3)cc2)cc1C,-7%,-11%,-13%,?,-22%,0
COc1cc(/C=C/c2cccc[n+]2C)ccc1OCC(=O)Nc1cccc(Cl)c1,-7%,-10%,-6%,-6%,?,-14
